Bioassay records as filed in PubChem BioAssay.
Compounds with a hit are over-represented: about 2.8% of the library has one in this group of screens.
Env fusion inh – inhibitors of HIV-1 Env-driven cell-cell fusion, primary screen, HeLa-JRFL effector, CEM21 target cells, luciferase | inhibition, % at 12.3 µM | actives 1.1% (n = 360,000) | AID 651610, 2012;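 active means mean replicate inhibition score of at least 50 and every replicate individually at or above 50; inconclusive means only one of the two criteria met; inactive means mean below 50 and not all replicates reaching 50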;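 further: 0% = plate neutral controls and 100% = maraviroc near 300 nM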
EBV LMP1 NFkB – EBV LMP1-driven NF-kappaB luciferase reporter inhibitors, primary screen, cell-based, luminescence, single point. LMP1-induced NF-kappaB luciferase reporter cells. inhibition, % at 12.5 µM. actives 0.69% (n = 350,000). AID 504558, 2011; in the data active means inhibition above about 41%; inconclusive means no clear call, values can overlap the other calls;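 further: 0% = neutral control wells and 100% = reference inhibitor control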
NSD2 HMT inh – NSD2 histone methyltransferase inhibitors, primary screen, biochemical, AlphaScreen, single concentration, set 2; Histone-lysine N-methyltransferase NSD2 (Homo sapiens), O96028; NSD2 peptide methylation, 120 min; inhibition, % at 12.5 µM; actives 0.54% (n = 310,000); in the data active means inhibition above about 50%
PAX8 reporter – inhibitors of PAX8-driven TPO luciferase reporter, primary screen, RMG-I cells, single concentration; SteadyGlo, 24 h; inhibition, % at 12.6 µM; actives 1.2% (n = 360,000); AID 652154, 2013;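 active means mean replicate inhibition at least 60% with every replicate also reaching 60%; inconclusive means only one of the two criteria is met; inactive means mean below 60% and not all replicates reaching 60%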;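 further: luciferase light reporting Pax8 driven TPO promoter activity; plate controls were median of neutral control wells for no effect and mitoxantrone controls for full effect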
Shn3 inh set2 – reduction of Shn3 3'UTR firefly luciferase signal, primary screen, Schnurri-3 inhibitor project, cell-based, Clone20 osteoblasts, set 2; Clone20 osteoblast Shn3 3'UTR firefly luciferase, 24 h; inhibition, % at 12.5 µM; actives 0.52% (n = 360,000); AID 588674, 2011;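 active means mean inhibition of at least 75% with every replicate also reaching 75%; inconclusive means mean inhibition at least 75% but some replicate below; inactive means mean inhibition below 75%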;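 further: 0% = median of neutral control wells and 100% = pilot-screen positive control compound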
N-glyco inh – increase of ERlucT glycosylation luciferase signal, primary screen, N-linked glycosylation inhibitor project, D54 ERlucT cells, luminescence, set 2; D54 ERlucT glycosylation luciferase reporter, 24 h; percent of 100 nM tunicamycin response; reporter increase, % at 12.5 µM; actives 0.23% (n = 360,000);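 active means mean luciferase reporter signal, scaled so untreated is 0 and the glycosylation-blocking control 100, at or above a set limit in every replicate; inconclusive means mean reaches the limit but not every replicate does; inactive means mean below the limit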;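 further: luciferase carries N-glycosylation sites so blocking glycosylation raises the light; 0% = median of neutral control wells and 100% = median of 100 nM tunicamycin wells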
* = called active by the depositor; ? = inconclusive; . = no result given; ! = not confirmed by another sample; [ ] = another dose, or the depositor's remark.

SMILES	Env fusion inh	EBV LMP1 NFkB	NSD2 HMT inh	PAX8 reporter	Shn3 inh set2	N-glyco inh
CC(C)c1nnc(NC(=O)c2nc(S(=O)(=O)Cc3ccc(F)cc3)ncc2Cl)s1	19	85*	.	16	98*	12
CCOc1ccc2c(ccc(/C=C/c3cc(C)c4cccnc4c3O)[n+]2C)c1	.	0	19	.	87*	-13
COc1cc(/C=C2/C(=O)c3cccc([N+](=O)[O-])c3C2=O)c(Br)cc1O	-75	-14	55*	-7	10	4
CNc1nc(-c2ccccn2)nnc1-c1ccccc1	.	3	1	.	56	-3
O=C(C[C@@H]1CC[C@@H](NC(=O)NC2CCCCC2)[C@H](CO)O1)NCc1ccc(Cl)cc1	8[16.7 µM]	.	.	2	.	.
O=S(=O)(c1ccccc1F)N1CC[C@H]2[C@H](CO)Nc3ccc(C4=CCCCC4)cc3[C@H]21	.	.	.	95*	.	.
O=C1/C(=C/c2ccccc2[N+](=O)[O-])COc2ccccc21	-349	?	-3	61*	31	-16
O=C(O)c1cccc(N/N=C/c2ccc(-c3ccccc3)cc2)c1	-23	8	8	-17	-7	-7
COc1cc(/C=C/c2onc(C)c2[N+](=O)[O-])cc(OC)c1OC	8	19	1	5	-127	37*
Cc1c(C)c2ccc(OCC(=O)N(C)C)c(C)c2oc1=O	.	-9	-3	.	-28	4
COc1ccc(N=CC2=C(O)c3ccccc3C2=O)c(OC)c1	.	57*	1	.	44	-15
Cc1ccc(NS(=O)(=O)c2cc(C(=O)NCCSc3ccc(C)cc3)ccc2C)cc1	97*	-1	-5	.	-6	-5
CCCCn1nc(C(=O)Nc2cc(C(F)(F)F)ccc2N2CCOCC2)ccc1=O	27	-2	2	93*	36	-11
C=C[C@@H]1c2ccccc2N(S(=O)(=O)c2ccc(C)cc2)[C@H](c2ccccc2C(F)(F)F)C1(C#N)C#N	?	1	.	24	68	-11
COCC(=O)N(C)C[C@H]1Oc2ncc(-c3ccc(C)cc3)cc2C(=O)N([C@H](C)CO)C[C@H]1C	-7[16.7 µM]	.	.	.	.	.
COCCOC(=O)N1C(=O)[C@@]2(c3ccccc31)[C@H](c1ccccc1OCCO)N1[C@H](c3ccccc3)[C@H](c3ccccc3)OC(=O)[C@H]1[C@@H]2C(=O)N1CCCCCCC1	-146[16.7 µM]	.	.	44	.	.
O=C(NC[C@@H]1CC[C@H]2[C@H](CN2Cc2cc(-c3ccccc3)on2)O1)c1ccc2c(c1)OCO2	58*[16.7 µM]	.	.	39	.	.
O=C(Nc1ccc(F)cc1)Nc1ccc2c(c1)[C@@H]1C[C@H](CC(=O)N3CCCCC3)O[C@@H](CO)[C@@H]1O2	75*[16.7 µM]	.	.	2	.	.
O=C(C[C@H]1C=C[C@@H](NC(=O)C2CCC2)[C@@H](CO)O1)NCc1ccccc1Cl	1[16.7 µM]	.	.	-18	.	.
C/C=C/c1ccc([C@H]2[C@@H](CO)N(CCC(F)(F)F)C23CN(C(=O)COC)C3)cc1	.	.	.	-3	.	.
Cc1ccccc1-c1ccc2c(c1)O[C@@H](CN(C)C)[C@@H](C)CN([C@@H](C)CO)S2(=O)=O	-4[16.7 µM]	.	.	.	.	.
Cc1nn(Cc2ccc(Cl)cc2Cl)c(C)c1NC(=O)c1ccc(COc2cc(Cl)ccc2Cl)o1	.	17	-1	.	44	-7
C#CCN(C[C@@H]1[C@@H](OC(=O)NCC2CCCCC2)[C@@H](OC(=O)NCC2CCCCC2)Cn2c(=O)ccc(=O)n21)S(=O)(=O)c1ccc(C)cc1	.	90*	.	116*	99*	-20
C[C@H](CO)N1C[C@H](C)[C@H](CN(C)C)Oc2ncc(-c3cccc(F)c3)cc2C1=O	-21[16.7 µM]	.	.	.	.	.
Cc1c(O)ccc2c(-c3ccccc3)cc(=O)oc12	33	2	-3	12	6	-9
SMILES	Env fusion inh	EBV LMP1 NFkB	NSD2 HMT inh	PAX8 reporter	Shn3 inh set2	N-glyco inh
Cc1cc(C)nc(Nc2cccc(Cl)c2)n1	-23	0	-3	-2	-7	1
O=[N+]([O-])c1ccc(S(=O)Cc2ccccc2)c([N+](=O)[O-])c1 (stereo not given)	-165	29	4	121*	95*	-14
CCOc1ccc(OCCCC(=O)Nc2cc(S(=O)(=O)N3CCOCC3)ccc2N2CCOCC2)cc1	.	30	-3	9	6	-1
CCOC(=O)N1CCC(N2C(=O)c3ccccc3C2Nc2cc(Cl)c(OC)cc2OC)CC1 (stereo not given)	-47	75*	.	4	20	0
COc1cccc(C#Cc2ccc([C@H]3[C@H](CO)N4C(=O)CN(S(=O)(=O)c5ccccc5C)C[C@@H]34)cc2)c1	.	.	.	-12	.	.
COc1cc2c(c(OCC(=O)NC(C)C)c1)C(=O)O[C@@H](C)CCCC(=O)CCCCC2	88*	-25	-3	12	5	3
CCCOc1ccc(N2C(=O)CC(N(CCOC34CC5CC(CC(C5)C3)C4)C(C)=O)C2=O)cc1 (stereo not given)	57*	5	9	-1	5	-6
COc1ccc(NC(=O)N(C)C[C@H]2Oc3ccc(NC(=O)Nc4ccc5c(c4)OCO5)cc3CC(=O)N([C@@H](C)CO)C[C@@H]2C)cc1	-29[16.7 µM]	.	.	-19	.	.
Cc1cccc(NC(=O)c2ccc(Cl)c(S(=O)(=O)N3CCc4ccccc43)c2)n1	11	12	-1	31	42	-7
CC(C)Cn1c(N)c(C(=O)COC(=O)c2ccc3c(c2)OCCO3)c(=O)n(C)c1=O	35	29	-3	4	67	1
O=C(C[C@H]1CC[C@@H]2[C@H](COC[C@H](O)CN2Cc2ccc3c(c2)OCO3)O1)Nc1ccc(-c2ccccc2)cc1	-8[16.7 µM]	.	.	34	.	.
CCN(CCCNC(=O)CC(C(=O)N1CCc2ccccc21)n1ccnc1)c1ccccc1 (stereo not given)	63*	1	10	.	18	-1
O=C(/C=C/Nc1cccc(C(F)(F)F)c1)C(F)(F)F	.	65*	-2	.	-19	2
COc1cc(NC(=O)Cn2ncc(Cl)c(Cl)c2=O)c(C)cc1[N+](=O)[O-]	-38	81*	11	91*	97*	-19
O=S(=O)(c1ccc(NC(=S)N2CCN(c3ccccc3F)CC2)cc1)N1CCOCC1	59*	9	-1	18	23	0
O=C(/C=C/Sc1ccc(C(F)(F)F)cn1)c1ccccc1	-12	-7	-1	18	31	37*
C[C@H]1CN([C@@H](C)CO)C(=O)c2cc(NC(=O)Nc3ccc(F)cc3)ccc2O[C@@H]1CN(C)C(=O)Nc1ccc2c(c1)OCO2	14[16.7 µM]	.	.	.	.	.
